Experimental findings from paper PMC12135187, “A role for pH dynamics regulating transcription factor DNA-binding selectivity” are described below.

The full ranking holds about 1,100 sequences; the median of “relative enrichment” is about 0.38, and the highest 2% start at about 0.66. Shown is part of a subset that was picked to be rich in the highest values.

For this assay, the target named is T1, FOXC2 DBD WT (UniProt Q99958 72-172).
T1 sequence: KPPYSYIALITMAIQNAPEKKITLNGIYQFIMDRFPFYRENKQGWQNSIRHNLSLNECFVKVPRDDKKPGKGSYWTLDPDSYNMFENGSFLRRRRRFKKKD
As to the kind of experiment: SELEX-seq (GST pull-down, four rounds, 16-nt random library); pH 7.0; 20 mM HEPES, 140 mM KCl, 0.05 mM TCEP-HCl, pH 7.0, room temperature, 30 min; 2.5 uM GST-FOXC2 DBD, 0.25 uM DNA library; high values mean tight binding. Conditions: protein: recombinant; tags: N-terminal GST (pGEX-6P-2); dsDNA, one strand shown. An outline of the steps: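 GST-tagged FOXC2 DNA-binding domain (E. coli-expressed, glutathione-purified) was incubated with a DNA library carrying a 16 bp randomized region, at 0.25 μM DNA and 2.5 μM protein, for 30 min at RT in 20 mM HEPES, 140 mM KCl, 0.05 mM TCEP–HCl, pH 7. Complexes were captured on glutathione Sepharose beads, washed, heat-eluted and PCR-amplified over four rounds. Initial and selected libraries were Illumina MiniSeq sequenced. Relative enrichment came from the Bioconductor SELEX R package.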
With TACACC, the binding signal was found to be 0.418 relative enrichment. As for GCCATA, the binding signal came to 0.387 relative enrichment.

Turning to TAGTCA, the binding signal amounted to 0.442 relative enrichment. In the case of CTTTGA it was 0.338 relative enrichment. In the case of ACTTGA it was 0.341 relative enrichment.

Regarding TAATAA, the binding signal turned out to be 0.399 relative enrichment.

Take AGTACA: the binding signal stood at 0.385 relative enrichment. For AAGCAG, the binding signal was 0.486 relative enrichment.

CAACGC: the binding signal came to 0.322 relative enrichment. On to GTCTTA, for which the binding signal stood at 0.348 relative enrichment. In the case of AAACCG it was 0.336 relative enrichment; in that of CAATGG, 0.433 relative enrichment. In the case of CTTCGT it was 0.674 relative enrichment; in that of ACGATA, 0.322 relative enrichment. In the case of TAAACA it was 0.701 relative enrichment. TACCCA: the binding signal amounted to 0.526 relative enrichment. Turning to CCACTG, the binding signal was determined as 0.649 relative enrichment. In the case of AAACCC it was 0.354 relative enrichment; in that of ATAGCA, 0.284 relative enrichment.

Take CCCTTG: the binding signal is 0.444 relative enrichment. As to TCTTTC, the binding signal was 0.55 relative enrichment. In the case of ACTTCA it was 0.453 relative enrichment; in that of CATCGC, 0.711 relative enrichment. In the case of CACTTC it was 0.726 relative enrichment; in that of ATATGC, 0.286 relative enrichment; in that of TGCAAA, 0.311 relative enrichment. In the case of CACTTA it was 0.321 relative enrichment; in that of CATAAG, 0.406 relative enrichment. As to AACTCA, the binding signal was 0.249 relative enrichment. As to AAATAT, the binding signal came to 0.435 relative enrichment. Take ACACGA: the binding signal came to 0.377 relative enrichment. As to ATAAAA, the binding signal stood at 0.231 relative enrichment. In the case of CTATCA it was 0.419 relative enrichment; in that of AAGCTC, 0.44 relative enrichment.

Consider ATCTTG, for which the binding signal was determined as 0.318 relative enrichment.

Turning to ACCATG, the binding signal was found to be 0.559 relative enrichment. In the case of ACATCG it was 0.521 relative enrichment; in that of TACCCT, 0.504 relative enrichment. In the case of TCCAAA it was 0.348 relative enrichment; in that of CACGTA, 0.469 relative enrichment; in that of GATCTA, 0.537 relative enrichment. For the sequence GACTTA, the binding signal amounted to 0.52 relative enrichment. Consider AACGTC, for which the binding signal came out at 0.372 relative enrichment. Consider TCTCTA, for which the binding signal stood at 0.45 relative enrichment. ATAGTC: the binding signal is 0.461 relative enrichment. In the case of ACATTA, the binding signal worked out at 0.277 relative enrichment. For the sequence AAATTC, the binding signal worked out at 0.343 relative enrichment. On to TCACAA, for which the binding signal worked out at 0.332 relative enrichment. In the case of TGACAA it was 0.337 relative enrichment; in that of CCATTA, 0.286 relative enrichment; in that of CTTATC, 0.378 relative enrichment.

Turning to TATGAA, the binding signal turned out to be 0.387 relative enrichment. In the case of ATCTAG it was 0.559 relative enrichment; in that of AACAAT, 0.374 relative enrichment; in that of CTGCAT, 0.524 relative enrichment. In the case of AATGAT it was 0.314 relative enrichment. In the case of AACTAT, the binding signal was determined as 0.324 relative enrichment.

As to CCTCTA, the binding signal amounted to 0.483 relative enrichment. For the sequence ATTAAA, the binding signal amounted to 0.406 relative enrichment. In the case of ATAAGC it was 0.803 relative enrichment; in that of GTGTCA, 0.372 relative enrichment. In the case of ACGACT it was 0.561 relative enrichment; in that of ATACTC, 0.432 relative enrichment.

In the case of AAAGTG, the binding signal was found to be 0.343 relative enrichment. As to CATCCA, the binding signal came out at 0.528 relative enrichment. Consider TACGAA, for which the binding signal was 0.468 relative enrichment. Turning to CTTACA, the binding signal was 0.35 relative enrichment. In the case of CATCCC, the binding signal turned out to be 0.704 relative enrichment.

With ACCCAT, the binding signal is 0.43 relative enrichment. In the case of AATAAA it was 0.839 relative enrichment; in that of ACACGT, 0.335 relative enrichment; in that of AAGCTA, 0.297 relative enrichment. In the case of ATAGAA it was 0.4 relative enrichment. In the case of CTTAAG it was 0.341 relative enrichment; in that of CATGCA, 0.513 relative enrichment.

Take TACGTC: the binding signal was determined as 0.674 relative enrichment.

TAGACA: the binding signal was 0.44 relative enrichment. Regarding TACGTA, the binding signal worked out at 0.539 relative enrichment. TCTAAC: the binding signal is 0.304 relative enrichment.

As for CTTCAT, the binding signal worked out at 0.554 relative enrichment. In the case of CCTCAT it was 0.455 relative enrichment; in that of GAGTAA, 0.439 relative enrichment. In the case of CAATAA it was 0.513 relative enrichment; in that of CAAGCA, 0.489 relative enrichment; in that of CATCTC, 0.642 relative enrichment. As for GACACA, the binding signal was found to be 0.296 relative enrichment. As for ACCACT, the binding signal amounted to 0.588 relative enrichment. Consider CACCTC, for which the binding signal was found to be 0.731 relative enrichment.

Take GAAATA: the binding signal amounted to 0.451 relative enrichment.

For the sequence TAATGA, the binding signal was 0.31 relative enrichment. In the case of CAACCA it was 0.261 relative enrichment; in that of ATCAAT, 0.463 relative enrichment. In the case of ACTCTC it was 0.499 relative enrichment. On to TAAGCA, for which the binding signal is 0.814 relative enrichment. In the case of GCTACA it was 0.348 relative enrichment; in that of CAAATC, 0.3 relative enrichment; in that of ATGCTA, 0.343 relative enrichment. In the case of ATGTTA it was 0.428 relative enrichment.

Turning to AAAGCA, the binding signal is 0.341 relative enrichment. In the case of ATTTAC it was 0.56 relative enrichment; in that of AATAAG, 0.686 relative enrichment; in that of TTCTTC, 0.673 relative enrichment. In the case of TATACA it was 0.505 relative enrichment; in that of AAAGTT, 0.3 relative enrichment.

As to TATAAA, the binding signal was 0.283 relative enrichment.

On to TCATCT, for which the binding signal was determined as 0.546 relative enrichment. As to CAAATA, the binding signal is 0.707 relative enrichment. With ACCCTT, the binding signal amounted to 0.488 relative enrichment. For AAACGA, the binding signal turned out to be 0.433 relative enrichment. In the case of ACGAAA it was 0.388 relative enrichment; in that of ATTGCC, 0.483 relative enrichment. Take GTTCGT: the binding signal came out at 0.328 relative enrichment. In the case of CAGACT it was 0.612 relative enrichment; in that of CACCTG, 0.535 relative enrichment.
